In all, about 94,000 compounds went through this assay and about 410 (0.44%) were called active.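 The calls were made as follows: active = inhibition above about 30% together with a positive call from visual inspection of the well image (limit read from the data); inconclusive = inhibition above a set limit but visual check negative; inactive = inhibition not above a set limit, visual check negative.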 The entries come from a sample that favours actives as a whole.
experiment: inhibitors of IL-1B driven NFkB p65 nuclear import, primary screen, imaging, HUVEC, IL-1B stimulus, high-content imaging (AID 796); settings: HUVEC IL-1B NFkB p65 nuclear translocation imaging; at 2 µM; stronger effect = higher value;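 also: nuclear over cytoplasmic p65 intensity ratio measured by imaging; 0% = IL-1B stimulated DMSO wells and 100% = unstimulated DMSO wells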

SMILES	inhibition
COc1cc(/C=N/O)cc(Br)c1OCc1cccc(Cl)c1	-0.3% (inactive)
COC(=O)Nc1c(C)n(C)n(-c2ccccc2)c1=O	-18.8% (inactive)
CCCCC(=O)N/N=C(\C)CC(=O)Nc1cc(Cl)ccc1OC	-3.2% (inactive)
CC1CCCCC1NC(=O)C1CCCN1S(=O)(=O)c1cccc2nsnc12 (stereo not drawn)	-27% (inactive)
CSc1ccccc1-c1nnc(-c2ccc(Cl)cc2)o1	-15.4% (inactive)
CC(=O)c1nn(-c2cccc(Br)c2)cc1C(=O)c1cccc2ccccc12	-11.3% (inactive)
CCn1c2ccccc2c2cc(NC(=O)C/C(C)=N/NC(=O)c3ccccc3N)ccc21	-8.3% (inactive)
O=C(CSc1nc2ncccc2[nH]1)Nc1ccc2c(c1)OCCO2	97% (active)
O=S(=O)(c1ccc(Br)cc1)n1ccc2ccccc21	5.3% (inactive)
COC(=O)c1ccc(C(=O)OC)c(NC(=S)N2CCCCC2)c1	8.4% (inactive)
CCOC(=O)/C(C#N)=C\c1c(C)cc(C)c(COC(C)=O)c1C	8.2% (inactive)
Cc1cc(=O)[nH]c(SCc2cccc(F)c2)n1	-8.1% (inactive)
O=S(=O)(/N=C(/Nc1ccccn1)c1ccccc1)c1ccc(Cl)cc1	-20.6% (inactive)
C=CCOc1ccc(Cl)cc1CNCCCN1CCOCC1	5.6% (inactive)
c1cncc(-c2nnc3n2C2(CCCCC2)Cc2ccccc2-3)c1	-4.9% (inactive)
CONC(=O)c1cc(OCC(F)(F)F)ccc1OCC(F)(F)F	4.4% (inactive)
COc1ccc(F)cc1S(=O)(=O)Nc1ccc2c(c1)OCO2	-3.1% (inactive)
Cc1cccc(NC(=O)c2cc(N3C(=O)CCC3=O)ccc2Cl)n1	32.1% (active)
CCCCNc1ccc(C(=O)Nc2cccc(C)n2)cc1[N+](=O)[O-]	-3.1% (inactive)
COc1ccc(Cc2nnc(SCC(=O)c3cccc([N+](=O)[O-])c3)n2C)cc1	-8.8% (inactive)
Cc1ccc(S(=O)(=O)N(CC(=O)N/N=C/c2ccc(F)cc2)c2cccc3cccnc23)cc1	9.5% (inactive)
CCOc1ccc(S(=O)(=O)Nc2nc3cc(OC)ccc3s2)cc1	-6% (inactive)
CN(C(=O)CSc1nc(C2CC2)nc2ccccc12)c1nc(-c2ccccc2)cs1	6.8% (inactive)
CCOC(=O)c1c(NC(=O)CSc2nnc(C)c(=O)[nH]2)sc2c1CCC2	7.7% (inactive)
COc1ccccc1NC(=S)NC(=O)C(C)C	13.7% (inactive)
Cc1ccc(S(=O)(=O)c2c(COC(=O)c3cccc(Cl)c3)c(-c3ccccc3)nn2C)cc1	-7.8% (inactive)

SMILES	inhibition
O=C1NC(c2cc3c(cc2Cl)OCO3)Oc2ccccc21 (stereo not drawn)	-2.5% (inactive)
O=C(CSc1nc(C2CC2)nc2ccccc12)Nc1ccc2c(c1)OCCO2	4.6% (inactive)
O=C(CN1CCCCCC1)Nc1ccc(Br)cc1Br	5.3% (inactive)
COC(=O)c1c(CCl)noc1C(=O)NC(C)C	-0.8% (inactive)
COc1ccc(/C=N\NC(=O)c2sc(N)nc2C)cc1OC	1.2% (inactive)
CC(C)c1ccc(N2CCN(C(=O)c3ccccc3NC(=O)/C=C(\C(=O)O)c3ccccc3)CC2)cc1	-24.1% (inactive)
c1ccc2c(C[n+]3csc4ccccc43)cccc2c1	-13.2% (inactive)
Cc1[nH]nc(-c2ccc(OCc3cnn(-c4ccccc4)c3)cc2O)c1Oc1ccc(Cl)cc1	-4.6% (inactive)
Cc1ccc(C(c2nnnn2CS(=O)(=O)c2ccc(C)cc2)N2CCC(C)CC2)cc1 (stereo not drawn)	-0.3% (inactive)
CCOC(=O)CNC(=O)CSc1nc2cccnc2n1CC	-2.1% (inactive)
COc1ccccc1NC(=O)/C=C/C(N)=O	43.6% (active)
Cc1cccc(C(=O)Nc2ccccc2N2CCN(c3ccc(F)cc3)CC2)c1	4.6% (inactive)
CCCNC(=S)NC1CC2CCCC(C1)N2CC(C)C (stereo not drawn)	-10.2% (inactive)
CC(C)(C)c1ccc(C(=O)CSc2ncn[nH]2)cc1	-29.2% (inactive)
N#C/C(=C/c1ccc(Cl)cc1)NC(=O)c1ccccc1	0.7% (inactive)
Cc1cc(NC(=O)c2cccc(N3C(=O)CCC3=O)c2)no1	-4.7% (inactive)
N/C(=N\OC(=O)c1cc(-c2ccccc2)nc2ccccc12)c1ccncc1	8% (inactive)
COc1ccc(OCC(=O)N2CCN(C(=O)COc3ccccc3)CC2)cc1	-0.4% (inactive)
Cc1ccc(N(CC(=O)Nc2cc(C)cc(C)c2)S(=O)(=O)c2cccc3nonc23)cc1	0.6% (inactive)
Cc1cccc(NC(=O)CSc2nnc(CCCCCNC(=O)OC(C)(C)C)o2)c1C	55.4% (active)
c1ccc(C(c2ccccc2)N2CCN(Cc3nnnn3C3CCCCC3)CC2)cc1	10.8% (inactive)
CSCCC(C(=O)NC1=NCCS1)N1C(=O)c2ccccc2C1=O (stereo not drawn)	-15.1% (inactive)
CCN(CC)C(=O)CSc1nc2ccccc2o1	-3.4% (inactive)
Cc1ccc(-n2c(=O)cc(N3CCN(Cc4ccccc4)CC3)[nH]c2=O)cc1	-36.5% (inactive)
CCOC(=O)COc1cc(OCC(=O)OCC)c2c(=O)cc(-c3ccccc3)oc2c1	5.4% (inactive)
Cn1c(CC(=O)Nc2ccccc2)nnc1SCC(=O)c1ccccc1	92% (active)

SMILES	inhibition
COC(=O)c1c(-c2cccs2)csc1NC(=O)CSc1ncnc2sc(C)c(C)c12	-10.3% (inactive)
COc1cccc(NC(=O)Cc2ccc(C)cc2)c1	3.1% (inactive)
S=c1[nH]nc(-c2ccco2)n1/N=C/c1ccc(Br)s1	-1.5% (inactive)
CCOCc1nnc(NC(=O)CSc2ccc(C)cc2)s1	3.5% (inactive)
CCc1nc(C)ccc1OCC(=O)N(CC)CC	5.7% (inactive)
Cc1cc(C)cc(N(CC(=O)Nc2c(C)n(C)n(-c3ccccc3)c2=O)S(C)(=O)=O)c1	-3.1% (inactive)
Cc1ccccc1NC(=O)Cc1nnc(SCC(=O)N2CCN(c3ccccc3)CC2)n1C	-36.6% (inactive)
Cc1cccc(COc2ccccc2/C=N/Nc2ccc([N+](=O)[O-])cc2)c1	-18.1% (inactive)
CC(=O)c1cn(CCCCCCCCCCn2cc(C(C)=O)c(=O)[nH]c2=O)c(=O)[nH]c1=O	-1.7% (inactive)
COc1cc(/C=N/Nc2nn3cnnc3c3ccccc23)cc(OC)c1OC	-1.1% (inactive)
COc1ccc(CNCCCO)cc1OC	2.4% (inactive)
Cc1cc(C)c2nc(NC(=O)c3ccc4c(c3)OCO4)sc2c1	9% (inactive)
Nc1ccc(-c2sc(N)nc2-c2ccccc2)cc1	1.6% (inactive)
COc1ccc(C2=NOC3(CC(=O)N(c4ccc(Cl)cc4)C3=O)C2)c(OC)c1 (stereo not drawn)	0.4% (inactive)
CCc1ccccc1NC(=O)CSc1nnc([C@@H](NC(=O)OC(C)(C)C)C(C)C)o1	0.3% (inactive)
COC(=O)C(NC(=O)c1ccc(OC)cc1)(Nc1ncc(S(=O)(=O)c2ccc([N+](=O)[O-])cc2)s1)C(F)(F)F (stereo not drawn)	10.1% (inactive)
COc1ccc(C(F)(F)F)cc1N/C=C\c1nnnn1-c1ccc(C)cc1	7.9% (inactive)
O=C(NCCc1ccccc1)c1ccc(NC2=NC3CS(=O)(=O)CC3S2)cc1 (stereo not drawn)	0.8% (inactive)
Cc1nc(N2CCOCC2)nc2c1CCCC2	1.7% (inactive)
Cc1ccc(C(=O)c2c(NC(=O)c3ccncc3)sc3c2CCCC3)cc1	2.2% (inactive)
CCOC(=O)C1Sc2[nH]c(=O)sc2C(c2ccc(Cl)cc2)C1C(=O)OCC (stereo not drawn)	-11% (inactive)
COc1ccc(S(=O)(=O)Nc2ccc3c(c2)OCO3)cc1Cl	96.2% (active)
CCOc1ccccc1NC(=O)C1CCCN(C(=O)Nc2ccccc2)C1 (stereo not drawn)	40.5% (active)
Cc1ccc(C(=O)/C=C/c2c(C)nn(-c3ccccc3)c2Cl)cc1	15.3% (inactive)
O=C(Nc1nnc(CCOCCOCCc2nnc(NC(=O)c3ccco3)s2)s1)c1ccco1	2.1% (inactive)
COc1ccc(NC(=O)CSc2nc(NS(=O)(=O)c3ccc(C)cc3)cc(=O)[nH]2)cc1	0.1% (inactive)

SMILES	inhibition
Cc1ccc(C)n1-c1ccncc1	34.7% (active)
O=C(CSc1nnc(-c2c[nH]c3ccccc23)o1)c1ccccc1	11.5% (inactive)
CCCCOc1ccc(C(=O)NCc2ccncc2)cc1	-7.4% (inactive)
COc1ccc(/C=C(/NC(=O)c2ccc(C)cc2)c2nc3ccccc3[nH]2)cc1OC	-9.9% (inactive)
CCc1ccccc1NC(=O)CSc1nnc([C@@H](NC(=O)OC(C)(C)C)C(C)CC)o1 (stereo partly drawn)	-19.4% (inactive)
O=C(/C=C/c1ccco1)Nc1ccc(Oc2ccccc2)cc1	-2.7% (inactive)
CC(=O)Nc1ccc(S(=O)(=O)N2CCN(C(=O)c3ccccc3F)CC2)cc1	-10.6% (inactive)
CC1(C)CC(=O)C=C(NCCCN2CCCC2=O)C1	99.7% (active)
O=C(Oc1ccccc1C(=S)N1CCCCC1)c1cc([N+](=O)[O-])cc([N+](=O)[O-])c1	-5.6% (inactive)
COc1cc(C(=O)NC(=S)NCc2ccco2)cc(OC)c1OC	-3.4% (inactive)
Cc1ccc(-c2csc(N(Cc3ccco3)C(=O)c3cccs3)n2)cc1	0.8% (inactive)
Cc1ccc(SCC(=O)Nc2ncc(C)s2)cc1	-75.7% (inactive)
Cn1c(CNc2nc(-c3ccccc3)cs2)nnc1SCC(=O)c1ccccc1	-14.8% (inactive)
CC(=O)Nc1ccc(N2C(=O)C3C4CC(=O)C(c5ccccc54)C3C2=O)cc1 (stereo not drawn)	4.6% (inactive)
Cc1nn(C)c(Oc2ccc(Cl)cc2)c1C=O	-7.4% (inactive)
O=C(NC1CCN(C(=S)NCc2ccco2)CC1)c1ccc(F)cc1	-2.5% (inactive)
CCCOc1ccccc1C1CC(=O)Nc2cc3c(cc21)OCO3 (stereo not drawn)	-2.7% (inactive)
CCN1CCN(C(=O)C2(NC(=O)Nc3cccc(F)c3)CCCCC2)CC1	9.4% (inactive)
CC1(C)CC(=O)C=C(NCCN2CCNCC2)C1	-15.8% (inactive)
COc1ccc(/C=N/Nc2nc3ccccc3o2)cc1OC	45.9% (active)
CCC1(C)Cc2c(sc3[nH]c(=S)n(Cc4ccccc4)c(=O)c23)CO1 (stereo not drawn)	-4.8% (inactive)
CN(C)c1ccnc(Oc2ccc(F)cc2)c1C#N	-4.4% (inactive)
COc1ccc(C(=O)c2c(C)oc3cc([N+](=O)[O-])c(O)c([N+](=O)[O-])c23)cc1	-48.7% (inactive)
Cc1cc(C)c([N+](=O)[O-])cc1-c1ccc(/C=N/NC(=O)c2nonc2N)o1	-17.6% (inactive)
COC(=O)c1ccc(CSc2ccc3nnc(-c4ccccc4)n3n2)o1	-0.1% (inactive)
